The source of these data is publication PMC7862700, “An all-to-all approach to the identification of sequence-specific readers for epigenetic DNA modifications on cytosine”.

Holding throughout (test): DAPPL (digital affinity profiling via proximity ligation, sequencing); 10 mM Tris-HCl pH 7.5, 50 mM NaCl, 1 mM DTT, 4% glycerol, room temperature, 30 min; GST-TFs on glutathione beads, 16-mer random dsDNA library, 0.1% formaldehyde crosslink after washing; high values mean tight binding
One test concerns the target T1, FLI1 (Homo sapiens, UniProt Q01543 1-452).
T1 sequence: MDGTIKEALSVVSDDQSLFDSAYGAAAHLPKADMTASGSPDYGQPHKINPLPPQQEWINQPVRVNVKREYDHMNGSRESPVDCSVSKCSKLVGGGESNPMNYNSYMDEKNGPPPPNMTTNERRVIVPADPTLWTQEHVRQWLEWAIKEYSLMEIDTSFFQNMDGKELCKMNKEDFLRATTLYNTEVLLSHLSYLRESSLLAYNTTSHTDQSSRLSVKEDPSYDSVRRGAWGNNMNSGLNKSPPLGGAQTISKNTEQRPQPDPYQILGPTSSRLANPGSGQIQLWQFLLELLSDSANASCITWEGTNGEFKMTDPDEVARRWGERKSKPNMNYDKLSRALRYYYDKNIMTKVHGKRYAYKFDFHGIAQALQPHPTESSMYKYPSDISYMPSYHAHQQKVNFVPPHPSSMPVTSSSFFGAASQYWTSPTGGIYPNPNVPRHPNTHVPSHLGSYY
Conditions: protein: recombinant; tags: N-terminal GST; dsDNA, one strand shown. In a few lines:
(§1)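 Pools were built from human transcription factors expressed in yeast as GST fusions, captured on glutathione beads and DNA-barcoded, along with a tag-only sample. Incubation with 200 nmole of a 16-mer random double-stranded DNA library lasted 30 min at room temperature in Tris/NaCl/DTT/glycerol buffer, and was followed by washing, 0.1% formaldehyde crosslinking, proximity ligation, PCR amplification and Illumina NextSeq500 sequencing. Binding signal is the quotient of each hexamer's read frequency for a factor and its frequency for the tag-only sample.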

For the next test, the target named is T2, ELK1 (Homo sapiens, UniProt P19419 1-428).
T2 sequence: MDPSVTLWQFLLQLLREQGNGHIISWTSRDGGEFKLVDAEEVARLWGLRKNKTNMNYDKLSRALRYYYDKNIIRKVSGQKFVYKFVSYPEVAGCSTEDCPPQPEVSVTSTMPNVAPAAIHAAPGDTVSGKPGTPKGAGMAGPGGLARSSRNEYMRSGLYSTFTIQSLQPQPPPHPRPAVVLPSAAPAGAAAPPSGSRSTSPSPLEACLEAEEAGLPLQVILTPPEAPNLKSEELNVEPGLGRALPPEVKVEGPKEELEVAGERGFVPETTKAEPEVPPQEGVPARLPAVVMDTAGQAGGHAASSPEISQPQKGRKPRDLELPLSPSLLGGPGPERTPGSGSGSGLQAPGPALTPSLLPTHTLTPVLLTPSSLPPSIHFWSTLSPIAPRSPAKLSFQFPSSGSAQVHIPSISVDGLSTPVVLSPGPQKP
As to conditions: protein: recombinant; tags: N-terminal GST; dsDNA, one strand shown. An outline of the steps:
as §1

The target in the next test is T3, GABPA (Homo sapiens, UniProt Q06546 1-454).
T3 sequence: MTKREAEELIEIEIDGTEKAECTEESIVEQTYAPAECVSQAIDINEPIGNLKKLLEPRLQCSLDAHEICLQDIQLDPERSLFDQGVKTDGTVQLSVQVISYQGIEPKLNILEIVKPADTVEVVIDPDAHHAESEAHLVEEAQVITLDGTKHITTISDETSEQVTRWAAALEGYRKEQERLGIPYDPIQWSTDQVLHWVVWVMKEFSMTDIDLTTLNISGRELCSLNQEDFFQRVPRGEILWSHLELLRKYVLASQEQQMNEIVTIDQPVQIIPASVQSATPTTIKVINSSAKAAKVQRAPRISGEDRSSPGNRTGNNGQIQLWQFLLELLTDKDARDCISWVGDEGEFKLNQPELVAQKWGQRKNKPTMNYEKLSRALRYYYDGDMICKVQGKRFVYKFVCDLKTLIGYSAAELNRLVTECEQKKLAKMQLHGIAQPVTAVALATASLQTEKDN
Conditions: protein: recombinant; tags: N-terminal GST; dsDNA, one strand shown. An outline of the steps:
as §1

The next test addresses T4, ERG (Homo sapiens, UniProt P11308 1-479).
T4 sequence: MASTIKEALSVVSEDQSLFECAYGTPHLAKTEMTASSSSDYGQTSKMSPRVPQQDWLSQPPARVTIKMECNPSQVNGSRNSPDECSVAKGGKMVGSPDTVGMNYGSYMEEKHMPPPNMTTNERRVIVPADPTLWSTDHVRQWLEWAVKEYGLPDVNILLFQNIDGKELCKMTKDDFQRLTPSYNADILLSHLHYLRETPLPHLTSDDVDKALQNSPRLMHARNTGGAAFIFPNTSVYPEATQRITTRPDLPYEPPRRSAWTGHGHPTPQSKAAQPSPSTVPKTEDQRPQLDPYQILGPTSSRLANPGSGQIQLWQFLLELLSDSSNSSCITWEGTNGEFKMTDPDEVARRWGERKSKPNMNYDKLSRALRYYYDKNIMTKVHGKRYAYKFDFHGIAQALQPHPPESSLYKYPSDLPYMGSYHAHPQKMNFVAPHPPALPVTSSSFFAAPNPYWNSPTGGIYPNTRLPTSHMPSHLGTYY
Conditions: protein: recombinant; tags: N-terminal GST; dsDNA, one strand shown. In a few lines:
as §1

The next test addresses ELF1 (Homo sapiens, UniProt P32519 1-619). As to conditions: protein: recombinant; tags: N-terminal GST; dsDNA, one strand shown. In a few lines: as §1
In a further test the target is T5, EHF (Homo sapiens, UniProt Q9NZC4 1-300).
T5 sequence: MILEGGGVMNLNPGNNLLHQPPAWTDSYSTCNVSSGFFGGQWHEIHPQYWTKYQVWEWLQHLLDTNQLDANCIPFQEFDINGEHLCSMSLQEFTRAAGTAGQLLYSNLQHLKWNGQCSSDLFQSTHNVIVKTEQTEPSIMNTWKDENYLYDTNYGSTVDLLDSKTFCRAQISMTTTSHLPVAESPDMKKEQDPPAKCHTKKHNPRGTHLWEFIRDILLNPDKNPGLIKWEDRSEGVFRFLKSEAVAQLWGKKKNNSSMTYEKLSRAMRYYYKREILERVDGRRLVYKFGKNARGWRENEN
Conditions: protein: recombinant; tags: N-terminal GST; dsDNA, one strand shown. In a few lines: as §1

The next test addresses SPI1 (Homo sapiens, UniProt P17947 1-270). Conditions: protein: recombinant; tags: N-terminal GST; dsDNA, one strand shown. An outline of the steps: as §1
Another test addresses SPIB (Homo sapiens, UniProt Q01892 1-262). As to conditions: protein: recombinant; tags: N-terminal GST; dsDNA, one strand shown. An outline of the steps:
as §1

For another test, the target named is T6, ELK3 (Homo sapiens, UniProt P41970 1-407).
T6 sequence: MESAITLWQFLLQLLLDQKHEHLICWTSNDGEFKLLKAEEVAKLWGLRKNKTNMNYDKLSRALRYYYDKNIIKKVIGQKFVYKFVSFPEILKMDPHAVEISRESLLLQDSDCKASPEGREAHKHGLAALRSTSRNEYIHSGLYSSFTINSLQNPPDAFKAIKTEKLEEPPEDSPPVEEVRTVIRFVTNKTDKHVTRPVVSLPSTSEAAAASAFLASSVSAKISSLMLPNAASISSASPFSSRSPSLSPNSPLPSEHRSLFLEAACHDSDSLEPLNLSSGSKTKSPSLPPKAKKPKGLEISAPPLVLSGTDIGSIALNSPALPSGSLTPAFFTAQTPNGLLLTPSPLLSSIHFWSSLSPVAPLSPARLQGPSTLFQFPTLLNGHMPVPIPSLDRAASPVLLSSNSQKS
Conditions: protein: recombinant; tags: N-terminal GST; dsDNA, one strand shown. In a few lines:
as §1

For another test, the target named is T7, FEV (Homo sapiens, UniProt Q99581 1-238).
T7 sequence: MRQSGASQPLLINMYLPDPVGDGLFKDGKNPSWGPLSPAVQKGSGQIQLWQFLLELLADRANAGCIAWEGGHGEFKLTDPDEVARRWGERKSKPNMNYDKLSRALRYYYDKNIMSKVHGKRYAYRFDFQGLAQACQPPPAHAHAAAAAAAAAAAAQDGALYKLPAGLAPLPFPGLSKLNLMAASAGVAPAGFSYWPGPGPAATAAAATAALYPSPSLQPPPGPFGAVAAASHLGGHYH
Conditions: protein: recombinant; tags: N-terminal GST; dsDNA, one strand shown. In a few lines:
as §1

The target in another test is ETV5 (Homo sapiens, UniProt P41161 1-510). As to conditions: protein: recombinant; tags: N-terminal GST; dsDNA, one strand shown. In a few lines:
as §1

The target in another test is HSF1 (Homo sapiens, UniProt Q00613 1-529). As to conditions: protein: recombinant; tags: N-terminal GST; chain copies: 3; dsDNA, one strand shown. An outline of the steps:
as §1

The next test has as its target T8, SPIC (Homo sapiens, UniProt Q8N5J4 1-248).
T8 sequence: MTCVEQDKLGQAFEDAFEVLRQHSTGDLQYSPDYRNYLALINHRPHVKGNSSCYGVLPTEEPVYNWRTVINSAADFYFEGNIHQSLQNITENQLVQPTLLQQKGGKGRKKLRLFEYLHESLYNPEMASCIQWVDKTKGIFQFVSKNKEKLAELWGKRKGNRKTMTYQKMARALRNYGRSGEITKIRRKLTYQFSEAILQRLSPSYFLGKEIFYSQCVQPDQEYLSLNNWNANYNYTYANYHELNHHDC
Conditions: protein: recombinant; tags: N-terminal GST; dsDNA, one strand shown. An outline of the steps: as §1

The next test addresses ELF4 (Homo sapiens, UniProt Q99607 1-663). As to conditions: protein: recombinant; tags: N-terminal GST; dsDNA, one strand shown. An outline of the steps: as §1
The next test has as its target T9, ELK4 (Homo sapiens, UniProt P28324-2 1-405).
T9 sequence: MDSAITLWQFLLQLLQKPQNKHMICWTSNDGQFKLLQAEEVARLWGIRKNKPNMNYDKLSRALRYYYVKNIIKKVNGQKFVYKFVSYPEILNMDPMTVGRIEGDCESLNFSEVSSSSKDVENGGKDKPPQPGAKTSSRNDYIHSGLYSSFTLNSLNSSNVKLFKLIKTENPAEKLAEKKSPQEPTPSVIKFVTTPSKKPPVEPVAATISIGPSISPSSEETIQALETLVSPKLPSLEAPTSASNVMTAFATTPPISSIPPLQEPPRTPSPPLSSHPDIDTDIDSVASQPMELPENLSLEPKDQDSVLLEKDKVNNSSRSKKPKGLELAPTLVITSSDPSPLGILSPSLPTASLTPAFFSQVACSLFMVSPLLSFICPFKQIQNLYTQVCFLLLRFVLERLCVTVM
As to conditions: protein: recombinant; tags: N-terminal GST; dsDNA, one strand shown. In a few lines: as §1

In another test the target is T10, ETV2 (Homo sapiens, UniProt O00321 1-342).
T10 sequence: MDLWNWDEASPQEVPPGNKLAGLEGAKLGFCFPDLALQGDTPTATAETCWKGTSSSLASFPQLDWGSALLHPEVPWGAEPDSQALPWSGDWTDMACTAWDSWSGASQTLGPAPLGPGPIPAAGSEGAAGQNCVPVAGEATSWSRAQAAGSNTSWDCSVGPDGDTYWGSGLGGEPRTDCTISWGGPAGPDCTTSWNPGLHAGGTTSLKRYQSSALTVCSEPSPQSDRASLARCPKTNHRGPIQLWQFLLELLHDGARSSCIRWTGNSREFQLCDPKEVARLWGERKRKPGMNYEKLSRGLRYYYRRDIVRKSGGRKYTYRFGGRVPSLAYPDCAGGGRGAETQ
As to conditions: protein: recombinant; tags: N-terminal GST; dsDNA, one strand shown. An outline of the steps:
as §1

A further test has as its target T11, ELF3 (Homo sapiens, UniProt P78545 1-371).
T11 sequence: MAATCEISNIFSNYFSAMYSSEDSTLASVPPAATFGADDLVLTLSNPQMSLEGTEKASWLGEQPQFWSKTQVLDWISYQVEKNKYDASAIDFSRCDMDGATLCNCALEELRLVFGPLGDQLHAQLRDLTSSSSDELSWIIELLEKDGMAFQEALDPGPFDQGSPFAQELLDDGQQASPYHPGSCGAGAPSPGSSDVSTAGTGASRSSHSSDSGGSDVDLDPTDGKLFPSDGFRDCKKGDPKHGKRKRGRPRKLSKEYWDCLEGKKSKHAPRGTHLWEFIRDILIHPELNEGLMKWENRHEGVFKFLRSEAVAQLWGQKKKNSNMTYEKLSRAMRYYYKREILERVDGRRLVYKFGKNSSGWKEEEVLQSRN
Conditions: protein: recombinant; tags: N-terminal GST; dsDNA, one strand shown. In a few lines:
as §1

Another test has as its target CRX (Homo sapiens, UniProt O43186 1-299). Conditions: protein: recombinant; tags: N-terminal GST; dsDNA, one strand shown. An outline of the steps:
as §1

In the next test the target is ETV1 (Homo sapiens, UniProt P50549 1-477). As to conditions: protein: recombinant; tags: N-terminal GST; dsDNA, one strand shown. An outline of the steps: as §1
Sequence of ETV1 (P50549 whole entry): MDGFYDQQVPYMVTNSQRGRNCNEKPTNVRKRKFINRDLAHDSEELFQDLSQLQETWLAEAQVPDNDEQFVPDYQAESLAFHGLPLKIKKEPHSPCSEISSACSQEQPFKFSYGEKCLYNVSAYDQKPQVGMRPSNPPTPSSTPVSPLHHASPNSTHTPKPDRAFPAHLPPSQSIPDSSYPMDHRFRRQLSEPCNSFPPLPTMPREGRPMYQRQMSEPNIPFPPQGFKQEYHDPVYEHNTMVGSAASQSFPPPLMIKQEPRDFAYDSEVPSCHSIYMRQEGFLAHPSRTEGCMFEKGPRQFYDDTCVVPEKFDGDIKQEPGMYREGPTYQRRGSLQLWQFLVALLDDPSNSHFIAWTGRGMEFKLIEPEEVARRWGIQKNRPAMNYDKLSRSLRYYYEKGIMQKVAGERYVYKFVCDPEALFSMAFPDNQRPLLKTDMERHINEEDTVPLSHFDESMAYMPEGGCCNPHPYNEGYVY

Sequence of HSF1 (Q00613 whole entry): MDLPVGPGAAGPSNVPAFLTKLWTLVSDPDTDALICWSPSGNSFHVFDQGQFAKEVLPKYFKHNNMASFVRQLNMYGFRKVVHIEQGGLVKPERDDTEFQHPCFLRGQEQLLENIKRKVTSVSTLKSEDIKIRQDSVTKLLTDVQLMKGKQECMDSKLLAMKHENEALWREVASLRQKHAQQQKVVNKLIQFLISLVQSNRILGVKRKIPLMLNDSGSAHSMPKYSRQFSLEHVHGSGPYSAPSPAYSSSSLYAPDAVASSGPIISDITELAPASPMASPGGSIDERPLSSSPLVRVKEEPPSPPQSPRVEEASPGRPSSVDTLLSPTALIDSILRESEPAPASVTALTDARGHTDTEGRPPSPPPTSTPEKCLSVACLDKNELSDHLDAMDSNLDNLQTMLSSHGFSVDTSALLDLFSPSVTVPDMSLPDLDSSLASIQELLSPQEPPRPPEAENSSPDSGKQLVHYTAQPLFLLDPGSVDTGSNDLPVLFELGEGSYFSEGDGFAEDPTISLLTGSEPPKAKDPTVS
Sequence of ETV5 (P41161 whole entry): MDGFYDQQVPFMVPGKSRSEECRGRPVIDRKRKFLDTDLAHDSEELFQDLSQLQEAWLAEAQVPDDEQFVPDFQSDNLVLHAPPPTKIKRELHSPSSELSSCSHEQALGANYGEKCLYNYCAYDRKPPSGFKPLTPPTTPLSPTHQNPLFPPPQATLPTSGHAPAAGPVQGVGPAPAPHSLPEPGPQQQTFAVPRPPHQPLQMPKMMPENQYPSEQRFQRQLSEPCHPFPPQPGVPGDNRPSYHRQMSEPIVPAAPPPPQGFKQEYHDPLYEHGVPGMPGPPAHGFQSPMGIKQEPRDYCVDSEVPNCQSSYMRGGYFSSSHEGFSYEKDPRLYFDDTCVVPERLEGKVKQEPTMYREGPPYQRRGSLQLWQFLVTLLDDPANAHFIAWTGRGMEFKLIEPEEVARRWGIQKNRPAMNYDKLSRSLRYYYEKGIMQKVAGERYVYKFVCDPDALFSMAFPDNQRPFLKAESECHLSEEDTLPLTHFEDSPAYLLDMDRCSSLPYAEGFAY
Sequence of CRX (O43186 whole entry): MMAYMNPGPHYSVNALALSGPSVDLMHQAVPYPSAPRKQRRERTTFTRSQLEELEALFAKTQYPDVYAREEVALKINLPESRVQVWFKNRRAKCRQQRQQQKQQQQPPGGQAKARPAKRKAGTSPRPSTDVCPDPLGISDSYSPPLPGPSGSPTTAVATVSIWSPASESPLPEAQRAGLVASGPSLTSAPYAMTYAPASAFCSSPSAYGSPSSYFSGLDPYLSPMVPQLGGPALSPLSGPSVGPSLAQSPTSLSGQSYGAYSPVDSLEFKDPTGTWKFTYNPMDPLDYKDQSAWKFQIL
Sequence of ELF1 (P32519 whole entry): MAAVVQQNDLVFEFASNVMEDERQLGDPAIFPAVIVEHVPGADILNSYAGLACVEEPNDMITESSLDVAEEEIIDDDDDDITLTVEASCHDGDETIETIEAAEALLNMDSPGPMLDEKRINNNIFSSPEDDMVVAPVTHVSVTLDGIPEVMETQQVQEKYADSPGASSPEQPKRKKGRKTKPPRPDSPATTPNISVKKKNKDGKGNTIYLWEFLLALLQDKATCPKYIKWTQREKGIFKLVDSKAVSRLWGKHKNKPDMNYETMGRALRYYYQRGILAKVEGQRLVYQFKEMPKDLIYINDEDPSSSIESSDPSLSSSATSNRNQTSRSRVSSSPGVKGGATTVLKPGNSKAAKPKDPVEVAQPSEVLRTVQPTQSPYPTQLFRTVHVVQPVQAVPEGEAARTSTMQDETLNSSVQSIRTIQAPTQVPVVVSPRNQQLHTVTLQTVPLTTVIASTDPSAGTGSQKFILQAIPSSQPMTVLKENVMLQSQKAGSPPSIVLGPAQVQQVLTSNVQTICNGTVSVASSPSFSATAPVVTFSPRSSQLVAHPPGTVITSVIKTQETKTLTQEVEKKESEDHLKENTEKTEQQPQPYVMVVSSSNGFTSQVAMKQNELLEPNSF
Sequence of ELF4 (Q99607 whole entry): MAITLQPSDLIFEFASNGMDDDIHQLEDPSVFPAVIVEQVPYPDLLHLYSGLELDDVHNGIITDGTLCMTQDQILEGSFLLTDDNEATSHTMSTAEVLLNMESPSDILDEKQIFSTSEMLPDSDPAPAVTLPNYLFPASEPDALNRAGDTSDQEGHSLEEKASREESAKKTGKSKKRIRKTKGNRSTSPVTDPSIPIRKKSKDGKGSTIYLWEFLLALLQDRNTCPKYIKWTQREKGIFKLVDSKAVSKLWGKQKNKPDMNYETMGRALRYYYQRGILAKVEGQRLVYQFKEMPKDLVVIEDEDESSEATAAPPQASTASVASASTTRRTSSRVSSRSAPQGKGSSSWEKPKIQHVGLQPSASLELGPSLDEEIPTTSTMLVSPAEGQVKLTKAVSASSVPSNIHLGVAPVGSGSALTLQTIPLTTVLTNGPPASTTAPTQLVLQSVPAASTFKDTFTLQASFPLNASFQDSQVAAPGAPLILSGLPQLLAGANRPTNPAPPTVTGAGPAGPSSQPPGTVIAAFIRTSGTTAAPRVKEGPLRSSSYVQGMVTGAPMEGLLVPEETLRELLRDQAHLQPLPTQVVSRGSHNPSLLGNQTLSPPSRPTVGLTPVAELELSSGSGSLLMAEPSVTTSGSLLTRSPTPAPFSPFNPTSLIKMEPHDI
Sequence of SPIB (Q01892 whole entry): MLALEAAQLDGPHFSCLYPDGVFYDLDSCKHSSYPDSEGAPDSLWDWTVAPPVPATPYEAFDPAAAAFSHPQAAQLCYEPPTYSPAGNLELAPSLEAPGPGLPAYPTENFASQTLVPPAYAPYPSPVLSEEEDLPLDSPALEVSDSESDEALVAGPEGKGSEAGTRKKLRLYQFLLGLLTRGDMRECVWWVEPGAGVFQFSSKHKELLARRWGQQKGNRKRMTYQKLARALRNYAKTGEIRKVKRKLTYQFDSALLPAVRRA

For the sequence TCGTTC, the binding signal in the test with FLI1 is 1.17 fold enrichment (6-mer frequency, TF over GST control); with ELK1, 1.15 fold enrichment (6-mer frequency, TF over GST control); with GABPA, 1.33 fold enrichment (6-mer frequency, TF over GST control); with ERG, 1.27 fold enrichment (6-mer frequency, TF over GST control); with ELF1, 1.15 fold enrichment (6-mer frequency, TF over GST control); with EHF, 1.23 fold enrichment (6-mer frequency, TF over GST control). Besides, the binding signal with SPI1 is 1.17 fold enrichment (6-mer frequency, TF over GST control); with SPIB, 1.23 fold enrichment (6-mer frequency, TF over GST control); with ELK3 it was 1.23 fold enrichment (6-mer frequency, TF over GST control); with FEV, 1.23 fold enrichment (6-mer frequency, TF over GST control); in the test with ETV5, 1.29 fold enrichment (6-mer frequency, TF over GST control); with HSF1, 1.39 fold enrichment (6-mer frequency, TF over GST control). Further, the binding signal with SPIC is 1.23 fold enrichment (6-mer frequency, TF over GST control); with ELF4, 1.31 fold enrichment (6-mer frequency, TF over GST control); with ELK4, 1.39 fold enrichment (6-mer frequency, TF over GST control); in the test with ETV2, 1.37 fold enrichment (6-mer frequency, TF over GST control); with ELF3, 1.15 fold enrichment (6-mer frequency, TF over GST control); in the test with CRX, 1.04 fold enrichment (6-mer frequency, TF over GST control). In addition, the binding signal with ETV1 was 1.2 fold enrichment (6-mer frequency, TF over GST control).
